A short description of test [1]: P. berghei load reduction in hepatocytes – cell-based, HepG2, luciferase luminescence, HepG2 viability, primary screen (AID 624349; in the data active = parasite load remaining mostly below about 12%, no sharp cut-off; inactive = mostly above about 10%;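 also: 100% = mean of DMSO negative control wells on the same plate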). To be noted: P. berghei liver stage in HepG2, luciferase luminescence, concentration not given here; parasite load remaining: stronger effect = lower value; viability: measured here: HepG2 viability without parasites.
A short description of test [2]: Wnt pathway potentiators raising nuclear beta-catenin – imaging, WNT3A-conditioned medium, mouse C2C12, NPC library, primary screen (AID 1117326; in the data active = nuclear beta-catenin stimulation mostly above about 4.2%, no sharp cut-off; inactive = mostly below about 10%). To be noted: stronger effect = higher value.
Test [3] is described as follows: stimulators of insulin release from INS-1E, primary screen, cell-based, 5 mM glucose, NPC library (AID 1117329;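 active = compound raises insulin release from rat beta cells at 5 mM glucose, no numeric limit stated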). The settings on record: rat INS-1E insulin secretion, at 10 µM, stronger effect = higher value.
Test [4] can be described thus: growth inhibition of GSK3B-pretreated HCT116 cells – cell-based, CellTiter-Glo, 0.2 to 20 µM (AID 1117336;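 active = compounds lowering colon cancer cell viability after pretreatment blocking the GSK3B kinase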). To be noted: HCT116 viability after GSK3B inhibitor, at 20 µM, stronger effect = higher value.
Test [5] is described as follows: inhibition of endothelial tube formation, primary screen, imaging, VEGF stimulated, CD31 staining, tube area, NPC library (AID 1117340;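 active = compound that reduces growth-factor-driven endothelial tube area in a mixed cell culture, no cutoff stated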). The settings on record: VEGF-stimulated ADSC/ECFC co-culture, at 10 µM, stronger effect = higher value.
A short description of test [6]: GLP1 release stimulators, primary, NCI-H716, NPC library (AID 1117341;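 active = compound raises GLP1 secretion from the human gut endocrine cells, with no numeric limit stated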). To be noted: NCI-H716 cells, at 10 µM, stronger effect = higher value.
Test [7] can be described thus: HCT116 colon cancer cell growth inhibition, primary screen, CellTiter-Glo luminescence, NPC library (AID 1117342;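 active = compounds that lower survival of HCT116 colon cancer cells in the luminescence readout, no numeric limit stated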). The settings on record: at 20 µM (top of the series).
Test [8] in a line: reduced SW480 viability measured with CellTiter-Glo, NPC library, primary (AID 1117343). To be noted: CellTiter-Glo luminescence; at 20 µM (top of the series).
Test [9] is described as follows: NPC library primary testing for decreased DLD-1 cell viability via CellTiter-Glo (AID 1117346;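 active = compounds that lower survival of DLD-1 colon cancer cells in the luminescence readout, no cutoff given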). The settings on record: DLD-1 viability, CellTiter-Glo luminescence; at 20 µM (top of the series).
Test [10] can be described thus: EMT-state selective cytotoxicity in co-culture – imaging, PC-3E GFP, TEM4-18 mCherry, primary screen (AID 1345086;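 active = compounds killing one labelled cell type while sparing the other, by normalised counts and ratio limits, not self-fluorescent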;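 as to all read-outs here: cells exposed to compound for 72 h before imaging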;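 as to red/green cell ratio (normalised): normalised mesenchymal count divided by normalised epithelial count so high means epithelial killing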). To be noted: PC-3E GFP / TEM4-18 mCherry co-culture, imaging cell counts, at 1 µM; for red/green cell ratio (normalised): actives lie on both sides.
Test [11] in a line: MELAS cybrid and Rieske KO viability enhancers – cell-based, MELAS cybrids, Rieske KO mouse fibroblasts, CellTiter-Glo, primary screen (AID 1508586;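 active = mean z-score across replicates of 1.96 or higher in either the MELAS or the Rieske mutant cell line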;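 also: z relative to plate mean and SD of compound and empty wells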). The settings on record: low glucose.
For test [12], the target named is NAD(+) hydrolase SARM1 (Homo sapiens) (UniProt Q6SZW1). Kind of test: blocking NAD cleavage by SARM1 SAM-TIR – cell lysate, NAD-Glo luminescence (AID 1508614;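 active = compound whose remaining NAD level is above about 45 nM, limit read from the data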;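 also: higher remaining NAD means stronger inhibition of SARM1 NADase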). The settings on record: SAM-TIR HEK293T lysate NADase, at 1 µM, stronger effect = higher value.
Test [13] is described as follows: galactose survival enhancers in mitochondrial complex I cybrids – cell-based, galactose medium, ATP luminescence, primary screen (AID 1645843;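 active = z-score of at least 1.8 in each of two replicates, scored against plate mean and spread of sample wells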;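 also: positive z means more ATP and so rescue of galactose-driven cybrid death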). To be noted: complex I mutant cybrid cells, 72 h, stronger effect = higher value.
Test [14] is described as follows: viability loss with induced miR-34 in A549 – imaging, A549 dox-inducible miR-34, nuclei and caspase counts, primary screen (AID 1347080;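 active = compounds whose cell count with miR-34 switched on is under 0.7 times the count with it off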). The settings on record: A549 miR-34 inducible, Hoechst nuclei count, 48 h.
The target of test [15] is Mitogen-activated protein kinase 7 (Homo sapiens) (UniProt Q13164). Kind of test: Gal4-ERK5 driven luciferase induction – cell-based, HTS, primary screen (AID 1508626;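 active = luciferase signal above three times the same-plate solvent-only control wells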;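 also: luciferase driven by Gal4-ERK5 fusion binding five Gal4 sites before minimal TATA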). The settings on record: HeLa Gal4-ERK5 transactivation, 18 h, at 5 µM, stronger effect = higher value.
Test [16] is described as follows: yeast 75Q aggregation reduction – 75Q-TubU reporter (AID 1593). The settings on record: Yeast 75Q polyglutamine aggregation reporter.
A short description of test [17]: blockers of cytochrome c efflux from mitochondria – biochemical, purified mitochondria (AID 1603).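 Also: mouse liver mitochondria challenged with calcium chloride; signal normalized to the plate average as 100%.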 To be noted: stronger effect = lower value.
A short description of test [18]: polyglutamine aggregate formation blockers (AID 1604). To be noted: polyglutamine-induced protein aggregation inhibition assay; stronger effect = higher value; tested at 2.5 µM.
For test [19], the system named is Aerobactin synthetase IucA (Klebsiella pneumoniae hvKP1). Kind of test: IucA enzyme inhibition, primary screen, biochemical, Spectrum library (AID 1346200; call rule not given here;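 also: 100% = wells without compound and 0% = wells lacking enzyme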). The settings on record: malachite green pyrophosphate, A620, at 8 µM, stronger effect = lower value.
The mark [20] stands for this setting: measured here: epithelial PC-3E GFP cell survival.
Setting [21] is: measured here: mesenchymal TEM4-18 mCherry cell survival.
Where [22] appears, read: MELAS cybrid survival, CellTiter-Glo 48 h, stronger effect = higher value.
[23] abbreviates: Rieske KO mouse fibroblast survival, CellTiter-Glo 72 h.
The mark [24] stands for this setting: measured here: relative caspase fold change +Dox/-Dox.
Where [25] appears, read: measured here: total cells with miR-34 induction, stronger effect = lower value.
Setting [26] is: measured here: total cells without miR-34 induction.

Values joined by “and” are separate entries in the source; they are usually repeats but may differ in a detail not shown here. Equal values may be shown once. Active and inactive are the calls of the source.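 The calls were made as follows, unless noted: active = compounds that lower viability of the colon cancer cells in the luminescence readout, with no numeric limit stated; inactive = the rest.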

NAD(+) hydrolase SARM1 (Homo sapiens), sequence (Q6SZW1 whole entry, looked up): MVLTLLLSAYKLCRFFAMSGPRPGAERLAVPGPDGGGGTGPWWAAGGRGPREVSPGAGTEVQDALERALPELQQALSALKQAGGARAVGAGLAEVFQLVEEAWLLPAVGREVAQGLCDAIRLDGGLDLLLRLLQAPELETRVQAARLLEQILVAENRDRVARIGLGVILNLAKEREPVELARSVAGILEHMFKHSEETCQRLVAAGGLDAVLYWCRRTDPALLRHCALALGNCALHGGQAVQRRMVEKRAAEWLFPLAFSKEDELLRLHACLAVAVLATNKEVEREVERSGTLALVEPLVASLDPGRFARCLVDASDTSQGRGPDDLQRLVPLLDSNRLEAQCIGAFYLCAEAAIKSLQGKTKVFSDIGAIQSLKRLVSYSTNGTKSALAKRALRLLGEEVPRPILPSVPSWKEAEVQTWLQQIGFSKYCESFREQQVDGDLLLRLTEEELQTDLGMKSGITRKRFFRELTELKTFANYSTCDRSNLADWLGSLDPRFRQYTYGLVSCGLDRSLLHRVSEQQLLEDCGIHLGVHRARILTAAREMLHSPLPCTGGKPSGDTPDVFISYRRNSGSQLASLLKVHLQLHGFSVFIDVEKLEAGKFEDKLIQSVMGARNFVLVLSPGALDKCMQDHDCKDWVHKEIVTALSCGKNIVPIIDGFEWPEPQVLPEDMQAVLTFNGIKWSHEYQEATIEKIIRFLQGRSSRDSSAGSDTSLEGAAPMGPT
Mitogen-activated protein kinase 7 (Homo sapiens), sequence (Q13164 whole entry, looked up, the tested form may be a part): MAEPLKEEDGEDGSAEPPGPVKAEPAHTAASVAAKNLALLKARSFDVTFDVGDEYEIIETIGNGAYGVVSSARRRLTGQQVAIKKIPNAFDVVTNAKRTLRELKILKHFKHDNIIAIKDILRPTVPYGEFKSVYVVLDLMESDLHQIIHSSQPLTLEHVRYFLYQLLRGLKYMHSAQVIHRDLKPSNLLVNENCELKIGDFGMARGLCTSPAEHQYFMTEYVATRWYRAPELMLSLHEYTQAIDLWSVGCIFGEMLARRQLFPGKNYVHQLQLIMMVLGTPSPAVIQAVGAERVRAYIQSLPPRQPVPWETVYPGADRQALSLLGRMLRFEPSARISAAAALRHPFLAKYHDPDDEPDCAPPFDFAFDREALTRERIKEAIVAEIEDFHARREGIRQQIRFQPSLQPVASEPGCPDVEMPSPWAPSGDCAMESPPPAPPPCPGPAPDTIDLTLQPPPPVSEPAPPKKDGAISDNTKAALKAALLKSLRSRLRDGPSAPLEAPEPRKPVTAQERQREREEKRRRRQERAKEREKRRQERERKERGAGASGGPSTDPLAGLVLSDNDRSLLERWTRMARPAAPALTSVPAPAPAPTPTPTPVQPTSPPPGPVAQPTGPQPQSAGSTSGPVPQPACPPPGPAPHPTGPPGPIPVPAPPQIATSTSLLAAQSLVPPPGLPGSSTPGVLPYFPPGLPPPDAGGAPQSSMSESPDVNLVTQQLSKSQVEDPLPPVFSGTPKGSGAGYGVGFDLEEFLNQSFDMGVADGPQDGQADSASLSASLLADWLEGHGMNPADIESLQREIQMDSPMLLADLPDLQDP

With `c1ccc2c(c1)OCC(C1=NCCN1)O2` (stereo unspecified), in test [1], the parasite load remaining was 48.2% (inactive) and 42.6% (inactive). Besides, in test [1], the viability is 92.9% and 100%. The nuclear beta-catenin stimulation is 5.9% (inactive) in [2] (at 10 µM) and -1.4% in test [2] (stimulation, at 2 µM). Moreover, in test [3], the insulin secretion stimulation was 2.3% (inactive). The viability decrease in test [4] was 14.1% (inactive). Further, in test [5], the tube area decrease was -4.8% (inactive). For the same molecule, the GLP1 secretion stimulation in [6] was 0.1% (inactive). In test [7], the inhibition of viability is 17.5% (inactive). The results for the viability decrease (inhibition) in test [8] and in [9] were 33.2% (inactive) and -3.9% (inactive), respectively. The red/green cell ratio (normalised) in test [10] was 0.85 (inactive). For the same molecule, the normalised cell number in [10] (setting [20]) amounted to 1.22; in test [10] (setting [21]) it was 1.03. The z-score is 0.698 (inactive) and 0.759 (inactive) in [11] (setting [22]); -0.433 and -0.198 in test [11] (setting [23]); -1 (inactive) and -0.91 (inactive) and -1.57 (inactive) in test [13]. Further, the remaining NAD in [12] was 10 nM (inactive).

`O=C(N/N=C/c1ccc([N+](=O)[O-])o1)c1cc([N+](=O)[O-])cc([N+](=O)[O-])c1O`: the nuclear beta-catenin stimulation in [2] (at 10 µM) was 0.7% (inactive); in [2] (stimulation, at 2 µM) it was 1.8%. For the same molecule, the insulin secretion stimulation in test [3] was 1.3% (inactive). Further, in test [4], the viability decrease was 79.6% (active). Further, the tube area decrease in test [5] was -13.6% (inactive). Besides, in [6], the GLP1 secretion stimulation was 1% (inactive). In [7], the inhibition of viability was 29.8% (inactive). The values for the viability decrease (inhibition) in test [8] and in test [9] were 25.2% (inactive) and 4.8% (inactive), respectively. For the same molecule, the red/green cell ratio (normalised) in test [10] is 1.05 (inactive). Besides, the normalised cell number in [10] (setting [20]) turned out to be 1.03; in test [10] (setting [21]) it was 1.08. For the same molecule, the figures for the fold change in test [14] (stronger effect = lower value) and in [14] (setting [24]) were 0.946 (inactive) and 1.02, respectively. Also, the cell count in test [14] (setting [25]) worked out at 8410; in test [14] (setting [26]), 8890.

`COc1cccc([C@@]2(O)CCCC[C@@H]2CN(C)C)c1`: the nuclear beta-catenin stimulation in test [2] (at 10 µM) was 4.3% (inactive); in [2] (stimulation, at 2 µM), 1.4%. The insulin secretion stimulation in test [3] was 9.4% (inactive). In test [4], the viability decrease is 34.1% (inactive). In addition, the tube area decrease in [5] is -7.2% (inactive). Besides, in [6], the GLP1 secretion stimulation is 4.9% (inactive). The inhibition of viability in [7] was 30.7% (inactive). Further, the viability decrease (inhibition) was 75.1% (active) in test [8] and 20.8% (inactive) in [9]. Also, the fold change in [14] (stronger effect = lower value) was 0.937 (inactive); in test [14] (setting [24]) it was 0.969. The values for the cell count in [14] (setting [25]) and in test [14] (setting [26]) were 10100 and 10700, respectively. In addition, the z-score in test [11] (setting [22]) was 0.879 (inactive) and 0.255 (inactive); in [11] (setting [23]), 0.166 and -0.539; in test [13], 0.845 (inactive). The remaining NAD in test [12] was 10 nM (inactive). Besides, the luciferase signal in test [15] is 40 AU (inactive).

In the case of `C[N+]1(CCC(C(N)=O)(c2ccccc2)c2ccccc2)CCCCC1`, in test [1], the parasite load remaining was 104% (inactive). This molecule also had a viability in [1] of 70.3%. Also, the nuclear beta-catenin stimulation in [2] (at 10 µM) was 0.3% (inactive); in test [2] (stimulation, at 2 µM), 0.3%. The insulin secretion stimulation in [3] was 0.55% (inactive). Besides, the viability decrease in test [4] was 13.5% (inactive). In addition, in test [5], the tube area decrease was -8.4% (inactive). Further, the GLP1 secretion stimulation in [6] was 1.2% (inactive). In addition, in test [7], the inhibition of viability is -21.6% (inactive). The viability decrease (inhibition) was -9.7% (inactive) in test [8] and -24.2% (inactive) in [9]. Also, the fold change in [14] (stronger effect = lower value) is 0.846 (inactive); in test [14] (setting [24]), 2.2. Moreover, the cell count in test [14] (setting [25]) was 8180; in [14] (setting [26]), 9670. In test [13], the z-score was 0.675 (inactive).

As to `Oc1cccc2cccnc12`, the score in test [16] was found to be 0.03. Also, in [17], the cytochrome c release ratio was determined as 0.94. The inhibition of aggregation in test [18] is 83.3%. The parasite load remaining in test [1] is 64.5% (inactive) and 25.4% (inactive). Also, in test [1], the viability was 53.5% and 57.1%. The nuclear beta-catenin stimulation in test [2] (at 10 µM) was 6.4% (inactive); in test [2] (stimulation, at 2 µM), 0.8%. In test [3], the insulin secretion stimulation was -1% (inactive). In [4], the viability decrease was -3.1% (inactive). For the same molecule, in [5], the tube area decrease was -4.7% (inactive). The GLP1 secretion stimulation in [6] was 81.5% (active). Further, in test [7], the inhibition of viability is 8.1% (inactive). Also, the viability decrease (inhibition) in [8] was 68.4% (active); in test [9] it was 53.9% (active). The red/green cell ratio (normalised) in [10] is 1.03 (inactive). Moreover, the normalised cell number in [10] (setting [20]) came to 0.9; in test [10] (setting [21]) it was 0.93. Moreover, the activity remaining in [19] is 111% (inactive). Besides, the results for the fold change in test [14] (stronger effect = lower value) and in [14] (setting [24]) were 0.857 (inactive) and 0.864, respectively. Also, the cell count in [14] (setting [25]) is 8140; in test [14] (setting [26]), 9500. In addition, in test [12], the remaining NAD is 10 nM (inactive).

The values above are taken from PubChem BioAssay.
